Test results: PubChem BioAssay (NCATS)
A number with no mark means an inactive call. Inconclusive results are not listed. Where a call stands in place of a potency, no number is given. Activity calls are given as the source filed them. The call rests on the fitted dose curve; in most records, active means well fitted curve in the direction sought with a large enough effect; inconclusive means small, poorly fitted or top-dose-only effect, or another doubt; inactive means no such curve, though single readings can be large; an effect the other way counts as inactive or inconclusive. *1 amine or outer side, *2 acyl side, *3 side chain or, on linkers, in order; H or OH if unused. Where a SMILES comes first, the peptide text is derived from it. [ ]: non-standard residue; d: D form. The star is where a group is joined. ξ: configuration not given here. X9 = CCC(C)(N*)C(=O)C1CC[C@@H](C(=O)N[C@@H](Cc2ccccc2)C(=O)NCC(=O)O)N1; X8 = O=C([C@@H]1CC(O)CN1[*:1])[*:2]; aIle = CC[C@@H](C)[C@H](N)C(=O)O; Thr(3ξ) = CC(O)[C@H](N)C(=O)O; ξIva = CCC(C)(N)C(=O)O; Aib = CC(C)(N)C(=O)O

What was measured:
[1] = target: Glutathione peroxidase 1 (Homo sapiens) (UniProt P07203); assay: Primary qHTS Assay for Inhibitors of Recombinant Selenoprotein Glutathione Peroxidase 1 (GPX1) (AID 1845191); further: nearly all actives have a fitted effect of over 65% in size
Sequence of Glutathione peroxidase 1 (Homo sapiens) (P07203 whole entry, looked up): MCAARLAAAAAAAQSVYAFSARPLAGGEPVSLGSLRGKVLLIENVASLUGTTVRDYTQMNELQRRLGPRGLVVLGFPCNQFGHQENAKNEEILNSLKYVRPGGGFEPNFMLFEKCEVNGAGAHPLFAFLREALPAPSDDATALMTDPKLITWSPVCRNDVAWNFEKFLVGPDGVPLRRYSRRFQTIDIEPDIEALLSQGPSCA
Procedure, shortened: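 Recombinant GPX1 (10 nM final) was preincubated with compound for 30 min at room temperature, then reacted with 1 mM GSH, 0.5 mM CHP, 0.5 mM NADPH and 100 nM glutathione reductase; NADPH fluorescence (340/450 nm) was read at 0 and 15 min.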

[2] = target: Phospholipid hydroperoxide glutathione peroxidase GPX4 (Homo sapiens) (UniProt P36969); assay: Primary qHTS Assay for Inhibitors of Recombinant Selenoprotein Glutathione Peroxidase 4 (GPX4) (AID 1845192); further: nearly all actives have a fitted effect of over 65% in size; on activity change, negative = inhibition: series mostly up to about 50 µM
Sequence of Phospholipid hydroperoxide glutathione peroxidase GPX4 (Homo sapiens) (P36969 whole entry, looked up): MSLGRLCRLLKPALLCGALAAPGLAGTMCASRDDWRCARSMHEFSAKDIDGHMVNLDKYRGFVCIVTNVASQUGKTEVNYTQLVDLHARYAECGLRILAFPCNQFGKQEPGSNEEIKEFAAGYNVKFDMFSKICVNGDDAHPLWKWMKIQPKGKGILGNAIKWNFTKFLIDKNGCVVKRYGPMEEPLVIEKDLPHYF
Procedure, shortened: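 GR-coupled readout: 100 nM GR, 1 mM GSH, 0.5 mM NADPH; NADPH fluorescence (ex 340/em 450 nm) read at t=0 and after 15 min RT. GPX4 200 nM, preincubated 30 min with compound; substrate 0.5 mM CHP.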

[3] = target: Luciferin 4-monooxygenase (Photinus pyralis) (UniProt P08659); assay: Primary firefly luciferase (FLuc) qHTS assay for identification of artifact compounds. (AID 1845220); further: nearly all actives have a fitted effect of over 60% in size; on activity change, negative = inhibition: series mostly up to about 54 µM
Procedure, shortened: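 Reaction readout was CCD-imaged luminescence, taken 5 min after adding 10 nM purified firefly enzyme to compound-treated wells holding 10 uM luciferin and ATP in pH 7.6 buffer.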

[4] = Primary fluorescence-based thiol-reactive (MSTI) qHTS assay for identification of artifact compounds. (AID 1845221); further: nearly all actives have a fitted effect of over 65% in size; further: potency means the concentration at half of the fitted maximal effect;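 on activity change, negative = thiol reactive: series mostly up to about 54 µM; thiol-reactive compounds lower the probe fluorescence signal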
Procedure, shortened: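 A multi-concentration qHTS design tested compounds against 4 uM MSTI, pH 7.4 phosphate-buffered saline. Plates were protected from light for 1 h at room temperature before imaging fluorescence.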

[5] = system: Nanoluciferase (engineered Oplophorus gracilirostris luciferase); assay: Primary Nanoluciferase (NLuc) qHTS assay for identification of artifact compounds. (AID 1845222);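 further: NLuc secreted into diluted conditioned medium of S16 cells; series mostly up to about 54 µM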
Procedure, shortened: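 Concentration-response data were obtained by luminescence after 5 min with Nano-Glo substrate at 1:100. The enzyme was diluted S16 NLuc-expressing cell medium, preincubated with compound for 15 min at RT. Curves were fitted with a 4-parameter Hill model.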

Row | Structure (SMILES) | Potency [1] | Potency [2] | Potency [3] | Potency [4] | Potency [5] | activity change, negative = inhibition [3] | activity change, negative = thiol reactive [4] | activity, negative = inhibition [5] | outcome [3]
1 | N[C@@H](CCNCc1ccc(Cl)cc1)C(=O)N1CCCCC1 | inactive | inactive | inactive | inactive | inactive | – | – | – | –
2 | CC1CCC2(C)CCC3(C)C(=CCC4C5(C)CCC(O)C(C)(C(=O)O)C5CCC43C)C2C1C (stereo not given) | inactive | inactive | inactive | inactive | inactive | – | – | – | –
3 | CCC(C)C(N)C(=O)NCCN1CCOCC1 (stereo not given) | inactive | inactive | inactive | inactive | inactive | – | – | – | –
4 | CCCC1=CC2=C(CO1)C(=O)C(C)(O)C(OC(=O)c1c(C)cc(OC)cc1O)C2 (stereo not given) | inactive | inactive | inactive | inactive | inactive | – | – | – | –
5 | C[C@@H]1C[C@H]2OC(=O)[C@@]3(C)CCC[C@](C)(C23)[C@@]1(O)CCC1=CC(=O)OC1O (stereo not given in full) | inactive | inactive | inactive | 3.29 µM (active) | inactive | – | – | – | –
6 | O=C(OC[C@H]1O[C@@H](Oc2ccccc2COC(=O)C2(O)C=CCCC2O)[C@H](O)[C@@H](O)[C@@H]1O)c1ccccc1 (stereo not given in full) | inactive | inactive | inactive | 5.19 µM (active) | inactive | – | – | – | –
7 | COC(=O)C1C(c2ccc(O)cc2)C(C(=O)O)C1c1ccc(O)cc1 (stereo not given) | inactive | inactive | inactive | inactive | inactive | – | – | – | –
8 | C/C(=C\CO)CC/C=C(\C)C(=O)O[C@@H]1O[C@H](CO)[C@@H](O)[C@H](O)[C@H]1O | inactive | inactive | inactive | inactive | inactive | – | – | – | –
9 | O=C1C(Cl)=C(N2CCOCC2)C(=O)N1c1ccc(Cl)c(Cl)c1 | inactive | inactive | inactive | inactive | inactive | – | – | – | –
10 | CC(=O)O[C@@H]1[C@H](OC(C)=O)C[C@@]2(C)C(CC[C@@H](C)[C@]23Cc2c(O)cc4c(c2O3)CN([C@@H](CCC(=O)O)C(=O)O)C4=O)C1(C)C (stereo not given in full) | inactive | inactive | inactive | inactive | inactive | – | – | – | –
11 | CC(CC(C)O[C@@H]1O[C@H](CO)[C@@H](O)[C@H](O)[C@H]1O)OC(=O)/C=C/c1ccc(O)cc1 (stereo not given in full) | inactive | inactive | inactive | 4.62 µM (active) | inactive | – | – | – | –
12 | C=C(C(=O)O)[C@@H]1CC[C@H](C)[C@@H]2CC(=O)C(C)=C2C1 | inactive | inactive | inactive | 21.2 µM (active) | inactive | – | – | – | –
13 | COc1ccc(CC(=O)NCc2ccccc2-c2ccccc2C(=O)NCCc2cccnc2)cc1 | inactive | inactive | inactive | inactive | inactive | – | – | – | –
14 | CC(NC(=O)[C@H](Cc1ccccc1)NC(=O)OCc1ccccc1)C(=O)CF (stereo not given in full) | inactive | inactive | inactive | inactive | inactive | – | – | – | –
15 | C[C@]1(C2CCCC2)Cc2cc(OCC(=O)O)c(Cl)c(Cl)c2C1=O | inactive | inactive | inactive | inactive | inactive | – | – | – | –
16 | Cc1ccc([C@@H]2CC=C(C(=O)O)[C@H](c3ccc(C(C)(C)C)cc3)N2S(=O)(=O)c2ccc(C)cc2)cc1 | inactive | inactive | inactive | inactive | inactive | – | – | – | –
17 | CC1=C2C(=O)C=C(CO)C2C2OC(=O)C(CS(=O)(=O)O)C2C(OC(=O)Cc2ccc(O)cc2)C1 (stereo not given) | inactive | inactive | inactive | 3.67 µM (active) | inactive | – | – | – | –
18 | CC(=O)OC12CC(C)C(O)C1/C=C(/COC1OC(CO)C(O)C(O)C1O)CCC1C(/C=C(\C)C2=O)C1(C)C (stereo not given) | inactive | inactive | inactive | inactive | inactive | – | – | – | –
19 | CC1(C)CC[C@]2(C(=O)O)CC[C@]3(C)C(=CCC4[C@@]5(C)C(=O)C[C@H](O)[C@@](C)(CO)C5CC[C@]43C)[C@@H]2C1 (stereo not given in full) | inactive | inactive | inactive | inactive | inactive | – | – | – | –
20 | NC(=O)c1ccc(F)c2c1C[C@@H](N(C1CCC1)C1CCC1)CO2 | inactive | inactive | inactive | inactive | inactive | – | – | – | –
21 | CC[C@@H](C)[C@H](NC(=O)C(C)(C)NC(=O)[C@H](CCC(N)=O)NC(=O)C(C)(CC)NC(=O)[C@H](Cc1c[nH]c2ccccc12)NC(C)=O)C(=O)N[C@H](C(=O)NC(C)(C)C(=O)N[C@@H](CC(C)C)C(=O)NC(C)(C)C(=O)N1CCC[C@H]1C(=O)N[C@@H](CCC(N)=O)C(=O)NC(C)(C)C(=O)N1CC(O)C[C@H]1C(=O)NC(C)(CC)C(=O)C1CC[C@@H](C(=O)N[C@@H](Cc2ccccc2)C(=O)NCC(=O)O)N1)C(C)O (stereo not given in full) (Ac-W[ξIva]Q[Aib][aIle][Thr(3ξ)][Aib]L[Aib]PQ[Aib][X8]-X9) | inactive | inactive | – | – | – | -13.1% [at 6.45 µM] | -2.24% [at 6.41 µM] | -3.07% [at 6.45 µM] | –
22 | CC(C)=CC1C[C@](C)(O)[C@@H]2[C@H]3CCC4[C@@]5(C)CC[C@H](O[C@@H]6OC[C@H](O)[C@H](O[C@@H]7O[C@H](CO[C@@H]8O[C@H](CO)[C@@H](O)[C@H](O)[C@H]8O)[C@@H](O)[C@H](O)[C@H]7O)[C@H]6O[C@@H]6O[C@@H](C)[C@H](O)[C@@H](O)[C@H]6O)C(C)(C)[C@@H]5CC[C@@]4(C)[C@@]34CO[C@@]2(C4)O1 (stereo not given in full) | inactive | inactive | – | – | – | – | 458% [at 11.5 µM] | 4.79% [at 11.6 µM] | inactive [at 11.6 µM]
